# Most compounds without a hit are left out; they make up all but 3.2% or so of the library.
# CHT inh – inhibits the human high affinity choline transporter | Q9GZV3 | CHT-expressing cells, membrane potential dye, choline response; active compounds read low | B-score at 10 µM | actives 0.86% (n = 310,000) | AID 488975;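 active = B-score over 3 SD under the library average, and starting fluorescence ratio not unusually high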;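 note: choline stimulus applied at its EC90 after an EC20 pre-addition; B-score computed on integrated fluorescence ratio after choline addition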
# CHT PAM – allosteric activators of human choline transporter CHT; Q9GZV3; B-score at 10 µM; CHT-expressing cells, membrane potential dye, choline EC20; active compounds read high; LV-AA mutant CHT in HEK293 cells; actives 0.49% (n = 310,000);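 active = initial fluorescence not abnormally high and integrated response B-score, plate-corrected, over 3 SD above library mean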
# HDAC3 inh – human HDAC3 inhibition | O15379 | recombinant HDAC3, fluorogenic peptide/trypsin coupled, fluorescence | inhibition, % at 8.3 µM | actives 0.15% (n = 320,000); in the data active = inhibition above about 26%, passing the limit was not always enough
# TMEM16A inh – inhibitors of mouse TMEM16A calcium-activated chloride channel | Q8BHY3 | HEK293 TMEM16A/YFP iodide influx fluorescence, ionomycin | normalized B-score (activity score, 25-100; higher = stronger inhibition) at 10 µM | actives 1.2% (n = 310,000);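 active = ratio plate-corrected score three or more library SD toward inhibition, starting fluorescence score within five deviations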;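 note: score derived from kinetic fluorescence span divided by baseline fluorescence per well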
# Target sequence (Q8BHY3 whole entry, looked up): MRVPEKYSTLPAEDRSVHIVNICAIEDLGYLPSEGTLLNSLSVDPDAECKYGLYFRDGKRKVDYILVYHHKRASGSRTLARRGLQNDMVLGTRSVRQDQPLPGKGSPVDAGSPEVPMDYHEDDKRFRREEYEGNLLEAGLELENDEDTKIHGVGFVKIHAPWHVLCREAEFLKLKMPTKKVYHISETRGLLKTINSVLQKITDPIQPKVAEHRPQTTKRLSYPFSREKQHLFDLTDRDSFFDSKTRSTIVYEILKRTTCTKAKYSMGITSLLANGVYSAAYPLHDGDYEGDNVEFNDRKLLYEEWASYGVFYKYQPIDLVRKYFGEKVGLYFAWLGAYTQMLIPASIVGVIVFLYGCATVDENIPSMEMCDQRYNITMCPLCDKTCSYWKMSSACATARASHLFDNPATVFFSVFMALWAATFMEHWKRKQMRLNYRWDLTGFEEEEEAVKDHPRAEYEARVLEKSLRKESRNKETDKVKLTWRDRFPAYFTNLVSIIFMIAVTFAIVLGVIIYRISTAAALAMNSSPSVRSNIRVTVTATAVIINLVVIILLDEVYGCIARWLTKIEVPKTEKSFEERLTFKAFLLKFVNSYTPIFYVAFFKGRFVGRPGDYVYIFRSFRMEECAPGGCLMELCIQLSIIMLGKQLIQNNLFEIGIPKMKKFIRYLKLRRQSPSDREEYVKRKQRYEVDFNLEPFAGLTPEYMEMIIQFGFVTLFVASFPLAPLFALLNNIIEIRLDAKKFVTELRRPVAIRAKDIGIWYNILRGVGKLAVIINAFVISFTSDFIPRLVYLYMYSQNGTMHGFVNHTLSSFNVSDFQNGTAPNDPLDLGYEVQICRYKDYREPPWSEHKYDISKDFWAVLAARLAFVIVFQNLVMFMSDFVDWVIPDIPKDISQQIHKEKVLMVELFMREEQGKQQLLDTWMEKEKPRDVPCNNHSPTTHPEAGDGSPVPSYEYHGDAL
# ANO1 activ – activates or potentiates the mouse TMEM16A chloride channel | Q8BHY3 | actives 0.3% (n = 340,000) | B-score at 10 µM | HEK293 TMEM16A/YFP-H148Q/I152L, iodide quench fluorescence; active compounds read low;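 active = fluorescence-ratio B-score plate-corrected deviation score at least 3 library SD below zero, with starting fluorescence score within 5 deviations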;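 note: channel opened by trigger with iodide after compound preincubation; score built on the fluorescence ratio of max minus min over baseline; more negative score means more quench and so TMEM16A activation or potentiation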
# PHOSPHO1 block – inhibitors of human PHOSPHO1 phosphatase | recombinant PHOSPHO1, absorbance phosphatase assay | inhibition, % at 13.3 µM | actives 1.1% (n = 290,000); in the data active = inhibition above about 60%
# CHT block conf – human CHT inhibition, confirmatory screen | shares compounds with CHT inh | AID 493221 | CHT-expressing cells, choline membrane potential dye; LV-to-AA substituted CHT, HEK293 cells | actives 70% (n = 2,400) | CHT activity remaining % of control (active compounds read low), % at 10 µM;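 active = choline transporter activity left, mean of duplicates at 10 µM, below buffer-only control mean minus 3 SD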;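 note: depolarization triggered by choline at its EC90 following an EC20 pre-addition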
# HEK293 CHT ctr – counter-screen for CHT inhibitors: effect in parental HEK293 cells | membrane potential ratio readout (active if shifted either direction beyond buffer ±3SD; no single direction) at 10 µM | shares compounds with CHT inh | actives 4% (n = 2,400) | membrane potential dye, choline response; active = decrease or increase beyond buffer ±3SD;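 note: parental cells lack the transporter so any hit is non-specific; ratio is peak minus trough fluorescence over baseline after EC90 choline challenge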
# Numbers stand for hits; . = inactive; ? = inconclusive; / = not tested or not shown.
SMILES,CHT inh,CHT PAM,HDAC3 inh,TMEM16A inh,ANO1 activ,PHOSPHO1 block,CHT block conf,HEK293 CHT ctr
CN(C)S(=O)(=O)c1cc(NC(=O)CNCc2ccccc2)ccc1Cl,.,.,.,.,.,.,/,/
O=C(CCN1CCOCC1)c1ccc2c(c1)OCCO2,-5.2,.,.,.,.,.,.,.
Cc1ccc(C(=O)Nc2cccc(C(=O)NCc3ccccc3)c2)o1,.,.,.,.,.,.,/,/
c1ccc(CCNc2c3c(nc4ncnn24)CCC3)cc1,-7.1,.,.,.,.,.,44.0%,.
NS(=O)(=O)c1cccc(NC(=O)CSc2nc3ccccc3c(=O)n2Cc2ccco2)c1,/,/,.,/,.,/,/,/
Fc1ccccc1CCNc1c2c(nc3ncnn13)CCCC2,-6.93,.,.,.,.,.,63.2%,.
COc1ccc(Cl)cc1NC(=O)C[n+]1cccc(C)c1,-8.1,.,.,.,.,.,40%,.
Cc1ccc(N(Cc2ccccc2)C(=O)c2ccc(F)c(S(=O)(=O)N3CCOCC3)c2)cc1,.,.,.,.,.,/,/,/
CC(NC(=O)/C(C#N)=C/c1ccc([N+](=O)[O-])o1)c1ccccc1 (centres undefined),-5.3,.,.,.,.,.,61.8%,.
CCCc1cc(NCC2CCCO2)n2c(nc3ccccc32)c1C#N (centres undefined),-6.93,.,.,.,.,.,43.2%,.
COC(=O)C(Oc1ccc2c(-c3ccc(OC)cc3)cc(=O)oc2c1)c1ccccc1 (centres undefined),-6.17,.,.,.,.,.,.,.
CCOC(=O)c1cc(-c2cccc([N+](=O)[O-])c2)nc2[nH]c(=O)[nH]c(=O)c12,.,.,.,.,.,.,/,/
O=C(CC1CCCCC1)c1c(O)c2ccccc2oc1=O,-7.4,.,.,.,.,.,44%,4.6
CCCCc1cc(O)c(CCCC)c(O)c1,-5.2,.,.,100,.,.,67%,.
O=C(c1ccco1)N1CCN(C(=O)c2ccc(COc3ccc(Cl)cc3Cl)o2)CC1,-6.3,.,.,.,.,/,.,.
CC(Oc1ccc2c(-c3ccccc3)cc(=O)oc2c1)C(=O)O (centres undefined),.,.,?,.,.,.,/,/
O=C(O)c1ccc(N2C(=O)CSC2=S)cc1,-6.4,.,.,.,.,/,69%,.
O=[N+]([O-])c1cc([N+](=O)[O-])c2c(=Nc3ccccc3)n(-c3ccccc3)n(O)c2c1,-6.22,.,.,.,.,.,60.8%,.
OC1CCCN(CC(O)COC(c2ccccc2)c2ccccc2)C1 (centres undefined),.,.,.,.,.,.,/,/
COc1ccc(N2C(=O)c3ccc(C(=O)Nc4ccccc4OC)cc3C2=O)cc1,.,.,.,.,.,.,/,/
COc1ccc(-c2nnn(Cc3ccccc3)n2)cc1,.,.,.,.,.,.,/,/
O=c1c2c3c(sc2nc2n1CCCCC2)CCCCC3,.,.,.,.,.,.,/,/
CCC(CC)c1nnc(NC(=O)c2c(C)nn(Cc3ccccc3Cl)c2C)s1,-5.1,.,.,.,.,.,.,.
CC(C)C[C@H](NC(=O)N1c2ccccc2NC(=O)[C@@H]1C(C)C)C(=O)N1CCC[C@@H]1C(=O)O,.,.,.,.,.,.,/,/
O=C(Cn1nc(C(F)(F)F)cc1C1CC1)NCc1ccccc1F,-5.79,.,.,.,.,.,65.0%,.
SMILES,CHT inh,CHT PAM,HDAC3 inh,TMEM16A inh,ANO1 activ,PHOSPHO1 block,CHT block conf,HEK293 CHT ctr
CCCc1nc2oc(C(=O)OCC)c(N)c2c2c1COC(C)(C)C2,-6.35,.,.,.,.,.,32.5%,.
COc1c(C)cc(C(=O)C2CCCN(C(=O)C3=C(C)OCCO3)C2)cc1C (centres undefined),.,.,.,.,.,.,/,/
OCc1ccccc1OCCOc1ccc(Cl)c2cccnc12,-9.74,.,.,.,.,.,44.2%,.
O=C(Nc1ncc(Cc2ccccc2Cl)s1)c1ccc(-c2cccc([N+](=O)[O-])c2)o1,.,.,.,.,.,.,/,/
CCn1c(=O)cc(SCC(=O)Nc2ccc(OC)c(OC)c2)c2ccccc21,-6,.,.,.,.,.,.,.
CC(C)(C)c1ccc2c(c1)OCC(C(=O)O)O2 (centres undefined),.,.,.,.,.,.,/,/
O=c1cc(CN2CCN(c3ccccc3O)CC2)nc2sccn12,-8.78,.,.,.,.,.,42.5%,.
CC(NC(=O)CN(c1cccc(C(F)(F)F)c1)S(=O)(=O)c1ccc(Cl)c([N+](=O)[O-])c1)c1ccccc1 (centres undefined),-6.2,.,.,.,.,.,.,.
CCOC(=O)C1=NNC(C(=O)OCC)C1C(=O)OCC (centres undefined),/,/,/,/,.,/,/,/
Cc1ccc2c(N)c(C#N)sc2n1,.,.,.,.,.,.,/,/
Cc1ccc(-c2csc3ncn(CC#N)c(=O)c23)cc1,-5.6,.,.,.,.,.,50%,.
CCOC(=O)c1nn(-c2ccc(Cl)cc2)c2nnc(Cc3ccc(C)cc3)c(=O)n12,-5.94,.,/,.,.,.,.,.
CCOc1ncccc1C(=O)NCC1COc2ccccc2O1 (centres undefined),-5.16,.,.,.,.,.,67.1%,.
Cc1nccn1C[C@@H]1CCc2c(c3ccccc3n2C)C1=O,-5.7,.,.,.,.,.,12%,.
Nc1nc(SCC(=O)Nc2ccc([N+](=O)[O-])cc2Br)n[nH]1,.,.,.,.,.,.,/,/
COc1ccc(Cl)cc1NC(=O)C1CCCN(c2ncnc3c2nc2n3CCCCC2)C1 (centres undefined),-5.19,.,.,.,.,.,57.5%,.
N#CC(C#N)=C(Nc1ccc(F)cc1)SCc1cccc(F)c1,-5.81,.,.,25,.,.,64.5%,.
CC(=O)Oc1ccc(C(=O)Nc2ccc(S(=O)(=O)NCC3CCCO3)cc2)cc1 (centres undefined),-5.11,.,.,.,.,.,70.1%,.
Cc1nnc2n(-c3ccccc3)c(=O)c3c4c(sc3n12)COC(C)(C)C4,.,.,.,.,.,.,/,/

# Bioassay records as filed in PubChem BioAssay.
